Assay results from PubChem BioAssay (NCATS).
Results filed as inconclusive are left out. Calls of active or inactive are those of the source. Calls follow the shape of the dose curve; as a rule, active = well fitted cell-killing curve with a large enough effect; inconclusive = small, poorly fitted or top-dose-only effect, or effect the other way; inactive = no such curve, though single readings can be large or run the other way.

Assay: Quantitative High-Throughput drug screen in 47 multiple myeloma cell lines against the NCATS MIPE library collection: LP1_DSMZ cell viability assay (AID 1918982); also: nearly all actives have a fitted effect of over 35% in size
Conditions: LP1 myeloma viability, CellTiter-Glo ATP luminescence, 48 h; series mostly up to 45.8 µM
Method in brief: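 MIPE 4.0 approved/investigational drugs; 500 cells/well; 48 h 37 °C humidified 5% CO2; CTG luminescence readout; DMSO = 100%, media = 0% viability.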
Potency is read from the fitted curve at half-maximal effect.

Compound	Potency
COc1ccc(C=Cc2cc(OC)c(OC)c(OC)c2)cc1NC(=O)[C@H](N)CO	0.0017 µM (active)
CCN(CC)Cc1ccc2cc(COC(=O)Nc3ccc(C(=O)NO)cc3)ccc2c1	0.935 µM (active)
CC(=O)OCC(=O)[C@@]1(O)CC[C@H]2[C@@H]3CCC4=CC(=O)CC[C@]4(C)[C@@H]3C(=O)C[C@@]21C	inactive
COc1ccc2c(c1OC)C(=O)OC2[C@H]1c2c(cc3c(c2OC)OCO3)CCN1C (stereo not given in full)	0.132 µM (active)
COc1cccc2c1C(=O)c1c(O)c3c(c(O)c1C2=O)C[C@@](O)(C(C)=O)C[C@H]3O[C@H]1C[C@H](N)[C@H](O)[C@H](C)O1	0.209 µM (active)
CCOC(=O)N1CCN([N+]([O-])=NOc2ccc([N+](=O)[O-])cc2C#N)CC1	2.64 µM (active)
C[C@H]1O[C@H](O[C@H]2[C@H](O)[C@@H](O)[C@@H](O[C@H]3[C@H](O)[C@@H](O)C(O)O[C@H]3CO)O[C@H]2CO)[C@H](O)[C@@H](O)[C@H]1N[C@H]1C=C(CO)[C@@H](O)[C@H](O)[C@@H]1O (stereo not given in full)	inactive
CC[C@H]1OC(=O)[C@H](C)[C@@H](O[C@H]2C[C@@](C)(OC)[C@@H](O)[C@H](C)O2)[C@H](C)[C@@H](O[C@@H]2O[C@H](C)C[C@H](N(C)C)[C@@H]2O)[C@](C)(OC)C[C@@H](C)C(=O)[C@H](C)[C@@H](O)[C@]1(C)O	inactive
OC[C@H]1OC(O)C[C@@H](O)[C@H]1O (stereo not given in full)	inactive
CN[C@H]1[C@@H](O)[C@@H]2O[C@@H]3O[C@H](C)CC(=O)[C@]3(O)O[C@@H]2[C@@H](NC)[C@H]1O	5.9 µM (active)
